RGS8-Gao – RGS8-Galphao binding modulators, primary screen, biochemical, multiplexed bead flow cytometry. actives lie on both sides. response (percent of control binding), % at 10 µM. hit rate 0.34% among 220,000. AID 1423, 2008; in the data active = response below about 60% or above about 140%; inactive = in between;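 note: Galphao activated as the GDP aluminium fluoride complex binding bead-coupled RGS8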
Target sequence (P09471 whole entry, looked up): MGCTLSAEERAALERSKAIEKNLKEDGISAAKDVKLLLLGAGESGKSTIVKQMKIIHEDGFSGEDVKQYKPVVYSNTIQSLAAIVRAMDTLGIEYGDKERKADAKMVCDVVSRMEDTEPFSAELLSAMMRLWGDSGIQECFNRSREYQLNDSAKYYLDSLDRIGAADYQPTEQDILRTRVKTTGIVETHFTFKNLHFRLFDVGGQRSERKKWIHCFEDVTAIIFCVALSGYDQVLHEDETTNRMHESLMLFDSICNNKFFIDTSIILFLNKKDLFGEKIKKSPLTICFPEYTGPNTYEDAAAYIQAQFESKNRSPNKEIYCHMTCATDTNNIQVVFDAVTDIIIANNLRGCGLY
RGS4-Gao reg – modulators of RGS4 binding to Galphao, primary screen, biochemical, multiplexed bead flow cytometry; binding response (% of control), % at 10 µM; actives lie on both sides; AID 1415, 2008; hit rate 0.33% among 220,000; Guanine nucleotide-binding protein G(o) subunit alpha (Homo sapiens), P09471; in the data active = binding response below about 49% or above about 150%; inactive = in between;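 note: fluorescent Galphao activated with aluminum fluoride binding bead-coupled RGS4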
RGS16-Gao HTS – modulators of RGS16 binding to Galphao, primary screen, biochemical, human proteins, multiplexed bead flow cytometry; bead-based flow cytometry RGS16-Galphao binding, fluorescence; actives lie on both sides; hit rate 0.38% among 220,000; AID 1441, 2008; Regulator of G-protein signaling 16 (Homo sapiens) + Guanine nucleotide-binding protein …; binding response (% of control), % at 10 µM; call rule not given here;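 note: Galphao activated by GDP with aluminum fluoride before binding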
Avidin fluor – green autofluorescence of compounds with avidin beads – biophysical, 488/530 nm, flow cytometry, artefact control, profiling panel; compound fluorescence 488/530 nm; stronger effect = higher value; fluorescence (KMESF) at 10 µM; hit rate 0.38% among 220,000; in the data active = fluorescence above about 47
GSH bead fluor – compound fluorescence on glutathione beads, profiling panel, artefact control, biophysical, 488/530 nm, flow cytometry; AID 1776, 2009; GSH beads flow cytometry, compound fluorescence 488/530 nm; stronger effect = higher value; fluorescence (KMESF) at 10 µM; hit rate 0.25% among 190,000; in the data active = fluorescence above about 89;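 note: glutathione beads carrying GST-tagged Bcl family fusion proteins plus one bare bead set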
RGS7-Gao reg – RGS7-Galphao binding modulators, primary screen, biochemical, multiplexed bead flow cytometry; actives lie on both sides; binding response (% of control), % at 10 µM; hit rate 0.35% among 220,000; in the data active = binding response below about 49% or above about 150%; inconclusive = no clear call, values can overlap the other calls; inactive = in between;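 note: fluorescent Galphao held in activated GDP-AlF4 state binding bead-coupled RGS7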
Biotin-avidin – disruption of biotin probe capture by avidin, counter-screen for RGS protein interaction modulators, biochemical, flow cytometry, bead-based. AID 1783, 2009. streptavidin beads, fluorescein-biotin binding. 1,700 tested, under 10 active. shares compounds with RGS16-Gao HTS. inhibition, % at 10 µM;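 active = inhibition above 50%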;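 note: median green fluorescence of gated singlet beads compared with DMSO control wells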
RGS8-Gao confirm – RGS8-Galphao binding modulators, confirmation, biochemical, multiplexed bead flow cytometry, single concentration | shares compounds with RGS16-Gao HTS | bead-based flow cytometry RGS8-Galphao binding, fluorescence; actives lie on both sides | binding response (% of control), % at 10 µM | hit rate 3% among 1,700; in the data active = binding response below about 72% or above about 130%; inactive = in between;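 note: Galphao activated as GDP AlF4 complex before binding bead RGS8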
RGS7-Gao confirm – RGS7-Galphao binding modulators, confirmation, biochemical, multiplexed bead flow cytometry, single concentration | shares compounds with RGS16-Gao HTS | response (percent of control binding), % at 10 µM | AID 1837, 2009 | hit rate 7.8% among 1,700 | bead-based flow cytometry RGS7-Galphao binding; actives lie on both sides; in the data active = response below about 75% or above about 130%; inactive = in between;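 note: fluorescent Galphao activated with GDP and aluminum fluoride binding bead-coupled RGS7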
RGS16-Gao conf – modulators of RGS16-Galphao protein binding, confirmation, biochemical, single concentration, multiplexed bead flow cytometry; AID 1838, 2009; response (% of control binding), % at 10 µM; hit rate 4% among 1,700; bead-based flow cytometry; actives lie on both sides; shares compounds with RGS16-Gao HTS; in the data active = response below about 74% or above about 130%; inactive = in between;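 note: Galphao activated as the GDP aluminium fluoride complex binding bead-coupled RGS16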
RGS4-Gao single – modulators of RGS4-Galphao protein binding, confirmation, biochemical, single concentration, multiplexed bead flow cytometry; shares compounds with RGS16-Gao HTS; actives lie on both sides; binding response (% of control), % at 10 µM; hit rate 4% among 1,700; AID 1840, 2009; in the data active = binding response below about 74% or above about 130%; inactive = in between
RGS19-Gao conf – regulators of RGS19-Galphao binding, confirmation, biochemical, single point, multiplexed bead flow cytometry. hit rate 5% among 1,700. AID 1841, 2009. bead-based flow cytometry RGS19-Galphao binding; actives lie on both sides. response (percent of control binding), % at 10 µM. shares compounds with RGS16-Gao HTS; in the data active = response below about 50% or above about 160%; inactive = in between
A number is an active result; . = inactive; ? = inconclusive; / = not tested or not shown; [ ] = remark or other dose. Sampled rows, rich in hits. Any-hit rate of the full collection: about 1.2%.

SMILES	RGS8-Gao	RGS4-Gao reg	RGS16-Gao HTS	Avidin fluor	GSH bead fluor	RGS7-Gao reg	Biotin-avidin	RGS8-Gao confirm	RGS7-Gao confirm	RGS16-Gao conf	RGS4-Gao single	RGS19-Gao conf
Nc1nc(N2CCOCC2)nc(N(c2ccccc2)c2ccccc2)n1	.	.	.	.	.	.	/	/	/	/	/	/
Nc1ncnc(Nc2ccc(S(N)(=O)=O)cc2)n1	.	.	.	.	/	?	/	/	/	/	/	/
CO/C(N)=C(\C#N)N=Cc1ccccc1Cl	.	.	.	.	.	.	/	/	/	/	/	/
CC(C)=CCN1CCNC(=O)C1CC(=O)NCc1nc(C)c(C)s1 (centres undefined)	.	.	.	.	.	.	/	/	/	/	/	/
NS(=O)(=O)c1ccc2nc(NC(=O)c3ccncc3)sc2c1	.	.	.	.	.	.	/	/	/	/	/	/
O=C(Nc1nc(-c2ccccc2)c(C(=O)c2ccccc2)s1)c1ccc(S(=O)(=O)N2CCCC2)cc1	.	297[activator]	349[activator]	172	.	381[activator]	.	.	.	.	.	.
O=C(COC(=O)CCNS(=O)(=O)c1cccc(C(F)(F)F)c1)NC(=O)NC1CCCCC1	.	.	.	.	.	.	/	/	/	/	/	/
O=c1ccc2cc(S(=O)(=O)N3CCN(c4cc(Cl)ccc4Cl)CC3)ccc2o1	/	/	/	/	.	/	.	.	.	.	.	.
CCN(CC)C1=CC2=CC(=C(C#N)C#N)CCC2CC1 (centres undefined)	.	165.0[activator]	.	.	.	.	.	.	166.8[activator]	.	129.5[activator]	362.9[activator]
O=[N+]([O-])c1cccc(/C=N/NS(=O)(=O)c2ccccc2)c1	.	.	.	.	.	.	/	/	/	/	/	/
COc1ccc(-c2[nH]ncc2CN(C)CCN2CCOCC2)cc1F	6.9	-6.3	-4.7	.	.	-15.3	.	.	.	.	.	.
N#Cc1cnn2c(-c3ccc(Cl)cc3Cl)ccnc12	.	.	.	.	.	.	/	/	/	/	/	/
Nc1nc(SCC(=O)Nc2cc(C(F)(F)F)ccc2N2CCOCC2)n[nH]1	18	29	16	.	.	24	.	.	.	.	.	.
COC(=O)[C@H](CC(C)C)NC(=O)NCc1ccc(Cl)cc1	.	.	.	.	/	?	/	/	/	/	/	/
Cc1cc(C(=O)OCC(=O)NC2CCCCC2)c(C)o1	.	.	.	.	.	.	/	/	/	/	/	/
Cc1cc(C(C)(C)C)nc2[nH]n(-c3ccccc3)c(=O)c12	.	.	.	.	.	.	/	/	/	/	/	/
